Records with an inconclusive call do not appear. The source made the active and inactive calls. Unless noted, calls come from the whole dose curve; as a rule, active = well fitted curve in the direction sought with a large enough effect; inconclusive = small, poorly fitted or top-dose-only effect, or another doubt; inactive = no such curve, though single readings can be large; an effect the other way counts as inactive or inconclusive.
Tests used:
[1] = target: Lysosomal acid glucosylceramidase (Homo sapiens) (UniProt P04062); assay: Glucocerebrosidase-p2 (AID 348; in the data active = potency below about 10 µM; note: potency is the fitted concentration of half-maximal effect); conditions: purified GBA, blue fluorogenic substrate, 40 min
Procedure, shortened: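 Compounds titrated from 0.6 nM upwards against 0.2 nM enzyme in pH 5.9 citric acid/KH2PO4, taurocholate, tween-20; blue fluorogenic substrate 80 uM, 40 min room temperature, stopped and read Ex 365/Em 440 for AC50.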

[2] = AP1 Signaling Pathway (AID 357; active = well fitted curve in either direction with a large enough effect, not every such curve was filed as active;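 note: ME-180 reporter cells stimulated with EGF at its EC50 level; % is set by controls: 0 for no effect and ±100 for the full control effect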); conditions: ME-180 AP-1-bla reporter, EGF-induced, beta-lactamase ratio, 5 h; at 7.69 µM (top of the series) unless noted
Procedure, shortened: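 Modulation of EGF-driven AP-1 transcription was assessed with a beta-lactamase reporter in ME-180 cells. Compound and EC50 EGF were co-incubated 5 hours at 37 °C before 2.5-hour CCF4 loading at room temperature and dual-emission reading.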

[3] = target: Cytochrome P450 1A2 (Homo sapiens) (UniProt P05177); assay: p450-cyp1a2 (AID 410; calls by dose curve; note: potency is the fitted concentration of half-maximal effect); conditions: recombinant CYP1A2, luciferin-ME demethylation, luminescence; series mostly up to 57 µM
Procedure, shortened: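 Inhibition was calculated relative to 57 uM furafylline (full inhibition). The reaction used human CYP1A2 at 20nM with Luciferin-ME at its Km, 100uM, driven by an NADPH-regenerating system for 60 min at room temperature.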

[4] = NFAT Signaling Pathway (AID 444; active = well fitted curve in either direction with a large enough effect, not every such curve was filed as active;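 note: carbachol stimulus at about its EC50 of 1 µM final; % is set by controls: 0 for no effect and ±100 for the full control effect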); conditions: Jurkat NFAT-bla M1, carbachol, beta-lactamase ratio, 5 h; at 7.69 µM (top of the series) unless noted
Procedure, shortened: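 Jurkat cells carrying an NFAT-driven β-lactamase reporter and co-transfected muscarinic M1 receptor were treated with compound plus carbachol (1 uM final, an EC50 level) for 5 h at 37 °C. CCF4 loading followed for 1 h at RT; 460/530 nm ratio gave %activity.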

[5] = Stat Signaling Pathway (AID 446; active = well fitted curve in either direction with a large enough effect, not every such curve was filed as active;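 note: ME-180 cervical cancer cells given 40 pM IL-6 alongside compound; SIE-controlled beta-lactamase reporter measured as 460/530 nm FRET emission ratio; % is set by controls: 0 for no effect and ±100 for the full control effect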); conditions: ME-180 SIE beta-lactamase reporter, IL-6 stimulated, 5 h; at 7.69 µM (top of the series) unless noted
Procedure, shortened: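 ME-180 SIE-bla cells; overnight plating; cpd + IL-6 40 pM, 5 h, 37 C; LiveBLAzer 2.5 h RT; 460/530 nm emission ratio. Normalized to 300 pM IL-6 and 125 nM JAK inhibitor controls.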

[6] = target: Glucocorticoid receptor (Homo sapiens) (UniProt P04150); assay: GR-GFP Redistribution (AID 450;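 active = compounds whose dose series gives a full or clear partial fitted curve of increased nuclear translocation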; note: potency is the fitted concentration of half-maximal effect); conditions: U2OS GR-GFP nuclear translocation, laser cytometry, 2 h
[7] = target: Glucocorticoid receptor (Homo sapiens) (UniProt P04150); assay: GR-EFC Redistribution (AID 451; calls by dose curve; note: potency is the fitted concentration of half-maximal effect); conditions: CHO-K1 GR-EFC translocation, beta-gal luminescence, 2 h
Procedure, shortened: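 CHO-K1 cells stably expressing nuclear-localized β-gal enzyme acceptor and GR fused C-terminally to the enzyme donor fragment; ligand-driven nuclear translocation restores β-gal by complementation. Compounds titrated up to 46 uM final, 2 h at 37 °C; luminescence read.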

[8] = target: Mitogen-activated protein kinase 10 (Mus musculus) (UniProt Q61831); assay: JNK3 AlphaScreen Assay (AID 530; active = well fitted curve in either direction with a large enough effect, not every such curve was filed as active;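 note: kinase came from lysate of stimulated human HepG2 cells; signal reports phosphorylation of biotinylated GST-cJun 1-79 at Ser73 with 10 µM ATP; % is set by controls: 0 for no effect and ±100 for the full control effect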); conditions: JNK3 lysate, c-Jun phosphorylation; series mostly up to 57.1 µM
Procedure, shortened: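 JNK3 came from HepG2 lysates pre-activated with IL-1beta and TNF-alpha and phosphorylated biotinylated GST-cJun (1-79) at 10 uM ATP, pH 7.6, room temperature. Compounds were titrated. AlphaScreen signal used anti-phospho-cJun (Ser73) antibody.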

[9] = target: 3',5'-cyclic-AMP phosphodiesterase 4B (Homo sapiens) (UniProt Q07343); assay: qHTS Assay for Inhibitors of PDE-IV (AID 607; active = well fitted activation curve with a large enough effect in the main read-out, with a control signal flat, not every such curve was filed as active; note: % of control where 0% means no effect); conditions: HEK293 ACTOne CNG channel cells, membrane potential fluorescence; series mostly up to 22.9 µM
Procedure, shortened: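 ACTOne HEK293 cells carry a modified cAMP-gated CNG channel and express endogenous PDE4; plated 1000 cells/well, compounds up to 22.9 uM final. Membrane-potential dye fluorescence (ex 535/em 590) was read; parental cells received 10 uM forskolin + 100 uM RO 20-1724.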

[10] = target: Cytochrome P450 3A4 (Homo sapiens) (UniProt P08684); assay: qHTS Assay for Inhibitors and Substrates of Cytochrome P450 3A4 (AID 884); conditions: recombinant CYP3A4, Luciferin-PPXE luminescence; series mostly up to 57.1 µM; note: % is set by controls: 0 for no effect and ±100 for the full control effect; nearly all actives have a fitted effect of over 50% in size
Procedure, shortened: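 20 nM human CYP3A4 with 25 uM Luciferin-PPXE (at KM) in 200 mM KPO4, preincubated 10 min with compound; NADPH regeneration started a 60 min RT reaction. Luciferin detected by luminescence, normalized to 57 uM ketoconazole as full inhibition.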

[11] = qHTS Assay for Lipid Storage Modulators (AID 1519; calls by dose curve); conditions: Drosophila S3 cells, BODIPY lipid droplet/cell ratio, laser cytometry, cells loaded with oleic acid; for activity change, negative = inhibition: at 57.5 µM (top of the series)
Procedure, shortened: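 Cells seeded at 5,000 per well were treated with compounds over a concentration series and loaded with oleic acid (400 uM, as added). Lipid droplet fluorescence (488 nm excitation, 500-530 nm channel) was read by laser-scanning cytometry and normalized to 20 uM Triacsin C.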

[12] = target: Dual specificity protein kinase CLK4 (Homo sapiens) (UniProt Q9HAZ1); assay: qHTS Assay for Inhibitors of CDC-like Kinase 4 (Kinase-Glo Assay) (AID 1770); conditions: recombinant Clk4, Kinase-Glo ATP depletion luminescence; series mostly up to 66.7 µM; note: nearly all actives have a fitted effect of over 65% in size; note: potency is the fitted concentration of half-maximal effect
Procedure, shortened: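 Substrate mix (RS peptide 100 uM, ATP 1 uM) dispensed, compound pinned in, then Clk4 added to 25 nM final. Incubated 4.5 h at RT; Kinase-Glo reagent added, luminescence read after 5 min.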

[13] = target: Dual specificity protein kinase CLK4 (Homo sapiens) (UniProt Q9HAZ1); assay: qHTS Assay for Inhibitors of CDC-like Kinase 4 (ADP-Glo Assay) (AID 1771); conditions: recombinant CLK4, ADP-Glo luminescence; series mostly up to 80 µM; note: nearly all actives have a fitted effect of over 70% in size; note: potency is the fitted concentration of half-maximal effect
Procedure, shortened: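 Kinase reaction: Clk4 at 25 nM, RS repeat peptide substrate at 100 uM, ATP at 1 uM, 1 hr, room temperature. Product ADP detected as luciferase signal via ADP-Glo.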

[14] = target: Dual specificity protein kinase CLK4 (Homo sapiens) (UniProt Q9HAZ1); assay: qHTS Assay for Inhibitors of CDC-like Kinase 4 (ADP-FP Assay) (AID 1795); conditions: Transcreener ADP fluorescence polarization; series mostly up to 50 µM; note: nearly all actives have a fitted effect of over 60% in size; note: potency is the fitted concentration of half-maximal effect
Procedure, shortened: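 Clk4 6.25 nM; RS peptide 100 uM; ATP 1 uM; 25 mM Tris pH 7.5, 10 mM MgCl2; 1 h reaction. ADP detected via antibody/orange tracer FP displacement; TG003 positive control.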

[15] = Primary qHTS for small molecule stabilizers of the endoplasmic reticulum resident proteome: Secreted ER Calcium Modulated Protein (SERCaMP) assay (AID 1508630); conditions: SH-SY5Y GLuc-SERCaMP (Gaussia luciferase released on ER calcium loss) secretion, thapsigargin, luminescence; series mostly up to 38.4 µM; note: % is set by controls: 0 for no effect and ±100 for the full control effect
Procedure, shortened: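 GLuc-SERCaMP-expressing SH-SY5Y cells, pretreated 16 h with compound, are challenged with thapsigargin to empty ER calcium stores; after 4 h, coelenterazine is added directly to the medium and luminescence is imaged.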

[16] = target: Cytochrome P450 3A4 (Homo sapiens) (UniProt P08684); assay: qHTS Assay for Activators of Cytochrome P450 3A4 (AID 885); conditions: recombinant CYP3A4, Luciferin-PPXE luminescence, 60 min; series mostly up to 57.1 µM; note: nearly all actives have a fitted effect of over 65% in size
Procedure, shortened: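 20nM CYP3A4 + 25uM Luciferin-PPXE (=KM), 200mM KPO4; cpd 10 min RT; NADPH regen, 60 min RT; stop w/ detection buffer, 20 min; luminescence. Normalized to 57 uM ketoconazole.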

[17] = qHTS Assay for Identification of Small Molecule Agonists for Hypoxia Response Element Signaling Pathway (AID 914; active = well fitted activation curve with a large enough effect in the signal ratio, with a control signal flat, not every such curve was filed as active; the % refers to the signal ratio; note: % of control where 0% means no effect); conditions: ME-180 (cervical carcinoma) HRE-bla reporter, beta-lactamase ratio, CoCl2, 17 h; activation: stronger effect = higher value
Procedure, shortened: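 Positive modulation of EC50 CoCl2-induced hypoxia response element signaling is measured in ME-180 cells with a beta-lactamase reporter. Compounds are titrated, incubation runs 17 hours, and %Activity derives from the blue/green ratio.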

[18] = target: Ubiquitin carboxyl-terminal hydrolase 1 (Homo sapiens) (UniProt O94782); assay: Inhibitors of USP1/UAF1: Pilot qHTS (AID 504865); conditions: purified USP1/UAF1, Ub-rhodamine cleavage fluorescence; series mostly up to 54.9 µM;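 note: rhodamine fluorescence freed from ubiquitin-rhodamine substrate followed over time; top concentration of the series differs between compounds; % is set by controls: 0 for no effect and ±100 for the full control effect; nearly all actives have a fitted effect of over 35% in size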
Procedure, shortened: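 In 50mM HEPES pH 7.8 containing 0.5mM EDTA, 1mM TCEP, 0.1 mg/ml BSA and 0.01% Tween-20, 1nM USP1/UAF1 is exposed to compound for 15 min, then Ub-Rho (150nM final) is added and fluorescence is read over time.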

[19] = target: Cytochrome P450 2C19 (Homo sapiens) (UniProt P33261); assay: qHTS Assay for Inhibitors and Substrates of Cytochrome P450 2C19 (AID 899); conditions: recombinant CYP2C19, luciferin-H EGE luminescence; series mostly up to 57.1 µM; note: % is set by controls: 0 for no effect and ±100 for the full control effect; nearly all actives have a fitted effect of over 60% in size
Procedure, shortened: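 Human CYP2C19 (5nM) with Luciferin-H EGE at 10uM (its KM) in 50mM KPO4 was preincubated with compound for 10 min at 37C. NADPH regeneration started a 60 min 37C reaction. Luciferin was read by luminescence, normalized to 57uM ketoconazole.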

[20] = measured here: cell count channel max response
[21] = measured here: lipid channel max response

Sequence of 3',5'-cyclic-AMP phosphodiesterase 4B (Homo sapiens) (Q07343 whole entry, looked up): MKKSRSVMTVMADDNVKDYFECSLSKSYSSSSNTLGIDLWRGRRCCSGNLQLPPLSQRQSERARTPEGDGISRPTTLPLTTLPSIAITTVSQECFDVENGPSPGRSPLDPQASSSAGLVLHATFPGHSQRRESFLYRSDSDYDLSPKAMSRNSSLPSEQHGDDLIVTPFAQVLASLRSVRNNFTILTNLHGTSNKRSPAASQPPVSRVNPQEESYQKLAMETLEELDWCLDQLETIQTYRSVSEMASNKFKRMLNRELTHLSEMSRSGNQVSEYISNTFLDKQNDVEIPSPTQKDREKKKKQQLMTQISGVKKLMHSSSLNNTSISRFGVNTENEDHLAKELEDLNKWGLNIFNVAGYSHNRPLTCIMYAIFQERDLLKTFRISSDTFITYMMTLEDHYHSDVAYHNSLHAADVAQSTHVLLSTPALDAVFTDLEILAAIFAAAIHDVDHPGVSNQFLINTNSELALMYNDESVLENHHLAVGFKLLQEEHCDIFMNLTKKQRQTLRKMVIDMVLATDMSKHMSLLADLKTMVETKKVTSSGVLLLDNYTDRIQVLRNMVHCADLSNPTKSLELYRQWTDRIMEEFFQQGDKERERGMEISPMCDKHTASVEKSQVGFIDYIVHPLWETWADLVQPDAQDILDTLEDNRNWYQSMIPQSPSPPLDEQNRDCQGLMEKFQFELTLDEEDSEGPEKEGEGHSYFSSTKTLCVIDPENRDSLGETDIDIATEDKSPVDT
Sequence of Glucocorticoid receptor (Homo sapiens) (P04150 whole entry, looked up, the tested form may be a part): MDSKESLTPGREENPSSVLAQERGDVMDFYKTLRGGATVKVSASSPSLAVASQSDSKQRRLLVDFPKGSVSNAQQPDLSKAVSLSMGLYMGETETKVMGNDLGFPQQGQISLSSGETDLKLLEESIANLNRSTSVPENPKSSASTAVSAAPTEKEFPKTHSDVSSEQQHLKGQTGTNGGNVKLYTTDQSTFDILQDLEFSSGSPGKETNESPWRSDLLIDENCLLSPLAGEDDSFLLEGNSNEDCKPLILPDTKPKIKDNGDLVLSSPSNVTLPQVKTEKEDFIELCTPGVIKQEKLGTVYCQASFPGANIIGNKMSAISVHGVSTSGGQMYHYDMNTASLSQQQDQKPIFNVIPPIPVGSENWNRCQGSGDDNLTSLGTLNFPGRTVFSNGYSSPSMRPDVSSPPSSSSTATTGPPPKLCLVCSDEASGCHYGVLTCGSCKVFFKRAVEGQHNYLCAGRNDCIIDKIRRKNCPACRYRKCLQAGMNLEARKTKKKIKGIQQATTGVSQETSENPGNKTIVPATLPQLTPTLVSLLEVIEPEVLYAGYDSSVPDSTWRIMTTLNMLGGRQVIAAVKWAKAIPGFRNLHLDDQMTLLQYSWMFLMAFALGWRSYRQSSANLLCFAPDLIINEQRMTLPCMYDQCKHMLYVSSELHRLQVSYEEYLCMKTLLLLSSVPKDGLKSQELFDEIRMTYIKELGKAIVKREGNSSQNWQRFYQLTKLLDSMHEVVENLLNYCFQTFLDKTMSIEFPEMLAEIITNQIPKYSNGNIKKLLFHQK
Sequence of Dual specificity protein kinase CLK4 (Homo sapiens) (Q9HAZ1 whole entry, looked up): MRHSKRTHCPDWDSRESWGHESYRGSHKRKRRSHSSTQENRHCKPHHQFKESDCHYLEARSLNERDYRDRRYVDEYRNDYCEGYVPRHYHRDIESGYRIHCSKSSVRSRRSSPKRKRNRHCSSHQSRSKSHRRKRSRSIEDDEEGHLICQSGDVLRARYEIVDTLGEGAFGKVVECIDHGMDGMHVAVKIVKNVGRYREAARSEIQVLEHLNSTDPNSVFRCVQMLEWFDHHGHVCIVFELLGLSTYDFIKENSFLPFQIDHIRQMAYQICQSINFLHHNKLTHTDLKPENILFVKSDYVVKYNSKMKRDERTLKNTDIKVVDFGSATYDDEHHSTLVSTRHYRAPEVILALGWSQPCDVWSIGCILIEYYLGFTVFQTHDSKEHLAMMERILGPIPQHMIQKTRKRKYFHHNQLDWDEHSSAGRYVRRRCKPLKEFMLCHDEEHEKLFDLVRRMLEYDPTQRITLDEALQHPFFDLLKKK
Sequence of Cytochrome P450 1A2 (Homo sapiens) (P05177 whole entry, looked up): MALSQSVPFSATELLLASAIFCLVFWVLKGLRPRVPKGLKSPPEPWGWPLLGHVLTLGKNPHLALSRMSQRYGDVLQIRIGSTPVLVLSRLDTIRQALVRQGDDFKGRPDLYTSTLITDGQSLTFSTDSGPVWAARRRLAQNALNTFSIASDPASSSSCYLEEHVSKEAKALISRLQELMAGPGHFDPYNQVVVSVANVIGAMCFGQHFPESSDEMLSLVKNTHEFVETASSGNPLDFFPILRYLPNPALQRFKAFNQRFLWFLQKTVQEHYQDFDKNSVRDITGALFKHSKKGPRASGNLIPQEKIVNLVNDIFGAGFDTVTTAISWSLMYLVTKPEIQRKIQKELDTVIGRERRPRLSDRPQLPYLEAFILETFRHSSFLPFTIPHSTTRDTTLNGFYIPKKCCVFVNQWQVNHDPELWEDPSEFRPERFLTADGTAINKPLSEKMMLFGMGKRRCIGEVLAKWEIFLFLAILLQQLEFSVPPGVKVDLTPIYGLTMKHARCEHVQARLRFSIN
Sequence of Cytochrome P450 3A4 (Homo sapiens) (P08684 whole entry, looked up): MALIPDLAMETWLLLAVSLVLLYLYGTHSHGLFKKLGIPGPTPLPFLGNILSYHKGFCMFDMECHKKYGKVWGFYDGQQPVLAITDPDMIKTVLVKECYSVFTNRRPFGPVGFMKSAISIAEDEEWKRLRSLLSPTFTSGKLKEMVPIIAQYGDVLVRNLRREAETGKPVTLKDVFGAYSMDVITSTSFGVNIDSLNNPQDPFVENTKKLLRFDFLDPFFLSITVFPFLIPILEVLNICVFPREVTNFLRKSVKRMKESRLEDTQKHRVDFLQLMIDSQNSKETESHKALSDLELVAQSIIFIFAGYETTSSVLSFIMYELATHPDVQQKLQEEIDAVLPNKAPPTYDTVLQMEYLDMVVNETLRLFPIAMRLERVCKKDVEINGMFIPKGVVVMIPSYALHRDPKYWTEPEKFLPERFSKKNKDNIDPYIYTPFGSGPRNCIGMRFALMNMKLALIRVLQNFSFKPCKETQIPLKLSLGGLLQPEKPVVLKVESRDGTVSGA
Sequence of Ubiquitin carboxyl-terminal hydrolase 1 (Homo sapiens) (O94782 whole entry, looked up): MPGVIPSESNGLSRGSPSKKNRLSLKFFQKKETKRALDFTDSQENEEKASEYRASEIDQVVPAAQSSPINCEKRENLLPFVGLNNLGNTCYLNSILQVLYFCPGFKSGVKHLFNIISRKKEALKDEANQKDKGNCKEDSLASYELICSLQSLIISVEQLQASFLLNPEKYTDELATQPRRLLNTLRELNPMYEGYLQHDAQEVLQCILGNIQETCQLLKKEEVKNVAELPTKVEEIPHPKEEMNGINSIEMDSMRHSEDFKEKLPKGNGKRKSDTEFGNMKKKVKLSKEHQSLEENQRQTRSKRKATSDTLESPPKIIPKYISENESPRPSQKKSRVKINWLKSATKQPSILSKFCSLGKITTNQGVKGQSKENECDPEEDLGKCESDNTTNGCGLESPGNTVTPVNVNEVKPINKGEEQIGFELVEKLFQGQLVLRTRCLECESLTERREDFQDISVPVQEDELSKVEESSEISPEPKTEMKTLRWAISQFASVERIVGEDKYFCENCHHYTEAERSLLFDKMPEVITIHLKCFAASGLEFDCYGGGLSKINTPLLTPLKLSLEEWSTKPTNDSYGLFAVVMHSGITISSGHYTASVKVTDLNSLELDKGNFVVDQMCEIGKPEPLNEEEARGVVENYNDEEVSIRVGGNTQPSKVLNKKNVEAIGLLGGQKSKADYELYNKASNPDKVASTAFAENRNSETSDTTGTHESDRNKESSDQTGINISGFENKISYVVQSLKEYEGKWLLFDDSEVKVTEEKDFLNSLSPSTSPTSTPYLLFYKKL
Sequence of Lysosomal acid glucosylceramidase (Homo sapiens) (P04062 whole entry, looked up): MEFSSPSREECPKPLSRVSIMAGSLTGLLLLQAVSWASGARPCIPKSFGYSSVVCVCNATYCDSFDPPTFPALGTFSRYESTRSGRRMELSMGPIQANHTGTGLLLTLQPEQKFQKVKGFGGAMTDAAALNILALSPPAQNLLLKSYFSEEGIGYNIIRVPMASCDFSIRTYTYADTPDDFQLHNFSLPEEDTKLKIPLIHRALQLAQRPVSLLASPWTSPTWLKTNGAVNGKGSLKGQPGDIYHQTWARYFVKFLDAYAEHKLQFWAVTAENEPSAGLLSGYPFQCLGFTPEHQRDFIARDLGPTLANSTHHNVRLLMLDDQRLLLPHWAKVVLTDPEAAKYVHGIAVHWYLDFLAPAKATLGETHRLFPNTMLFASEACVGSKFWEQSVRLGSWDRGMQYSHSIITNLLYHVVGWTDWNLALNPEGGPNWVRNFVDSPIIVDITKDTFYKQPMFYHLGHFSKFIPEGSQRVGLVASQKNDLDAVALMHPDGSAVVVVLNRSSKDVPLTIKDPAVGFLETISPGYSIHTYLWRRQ
Sequence of Cytochrome P450 2C19 (Homo sapiens) (P33261 whole entry, looked up): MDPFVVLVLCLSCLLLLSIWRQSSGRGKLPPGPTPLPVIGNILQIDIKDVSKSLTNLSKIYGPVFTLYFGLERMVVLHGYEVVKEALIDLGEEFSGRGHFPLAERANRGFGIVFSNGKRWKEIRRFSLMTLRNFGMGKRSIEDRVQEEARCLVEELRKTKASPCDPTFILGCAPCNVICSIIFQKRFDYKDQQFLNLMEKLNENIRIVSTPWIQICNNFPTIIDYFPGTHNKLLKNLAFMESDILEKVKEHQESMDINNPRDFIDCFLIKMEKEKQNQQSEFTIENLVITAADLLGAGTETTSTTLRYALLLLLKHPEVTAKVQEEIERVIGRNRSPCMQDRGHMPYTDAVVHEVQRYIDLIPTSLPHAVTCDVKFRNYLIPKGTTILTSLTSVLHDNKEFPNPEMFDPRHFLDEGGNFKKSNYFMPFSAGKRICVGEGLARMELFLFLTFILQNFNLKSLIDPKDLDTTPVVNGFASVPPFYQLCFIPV

## Cn1c(=O)c(-c2ccc(Cl)cc2)nc2cnc(Oc3cccc(Cl)c3)nc21
[1]
  Potency: > 11.4 µM (inactive)
[2]
  activity change, negative = inhibition: -7.62% (inactive)
[3]
  Potency: 0.251 µM (active)
[4]
  activity change, negative = inhibition: -6.5% (inactive)
[5]
  activity, negative = inhibition: -0.313% (inactive)
[6]
  Potency: > 9.22 µM (inactive)
[7]
  Potency: > 46 µM (inactive)
[8]
  outcome: inactive
[9]
  Potency: inactive
[10]
  Potency: inactive
[11]
  activity change, negative = inhibition: 5.31% (inactive)
[11]; [20]
  max response: 11.8%
[11]; [21]
  max response: 14.2%
[12]
  Potency: inactive
[13]
  Potency: inactive
[14]
  Potency: inactive
[15]
  Potency: inactive

## COCCn1c(=O)cnc2cnc(Oc3ccccc3)nc21
[1]
  Potency: > 11.4 µM (inactive)
[2]
  activity change, negative = inhibition: -14.7% (inactive)
[3]
  Potency: 15.8 µM (active)
[4]
  activity change, negative = inhibition: -0.802% (inactive)
[5]
  activity, negative = inhibition: -13.1% (inactive)
[6]
  Potency: > 9.22 µM (inactive)
[8]
  outcome: inactive
[9]
  Potency: inactive
[16]
  Potency: inactive
[17]
  activation: 10.1% (inactive)
[11]
  activity change, negative = inhibition: 3.04% (inactive)
[11]; [20]
  max response: 12%
[11]; [21]
  max response: 12.6%
[12]
  Potency: inactive
[13]
  Potency: inactive
[14]
  Potency: inactive
[18]
  Potency: inactive
[15]
  Potency: inactive

## CN(Cc1ccco1)c1ncncc1-c1ccoc1
[1]
  Potency: > 11.4 µM (inactive)
[2]
  activity change, negative = inhibition: -12.2% (inactive)
[3]
  Potency: 15.8 µM (active)
[4]
  activity change, negative = inhibition: -18.1% (inactive)
[5]
  activity, negative = inhibition: -2% (inactive)
[7]
  Potency: > 46 µM (inactive)
[8]
  outcome: inactive
[9]
  Potency: inactive
[16]
  Potency: inactive
[11]
  activity change, negative = inhibition: 6.13% (inactive)
[11]; [20]
  max response: 22.8%
[11]; [21]
  max response: 28.4%
[12]
  Potency: inactive
[13]
  Potency: inactive
[14]
  Potency: inactive
[15]
  Potency: inactive

## Cc1noc(C)c1-c1cc(NCc2cccs2)ncn1
[1]
  Potency: > 11.4 µM (inactive)
[2]
  activity change, negative = inhibition: 17% (inactive)
[3]
  Potency: 0.794 µM (active)
[4]
  activity change, negative = inhibition: -7.58% (inactive)
[5]
  activity, negative = inhibition: 7.7% (inactive)
[6]
  Potency: > 46 µM (inactive)
[7]
  Potency: > 46 µM (inactive)
[8]
  outcome: inactive
[9]
  Potency: inactive
[19]
  Potency: inactive
[11]
  activity change, negative = inhibition: 5.54% (inactive)
[11]; [20]
  max response: 20.5%
[11]; [21]
  max response: 27.7%
[12]
  Potency: 11.2 µM (active)
[13]
  Potency: 10 µM (active)
[14]
  Potency: 14.1 µM (active)
[18]
  Potency: inactive
[15]
  Potency: inactive

## COc1ccc(-c2nc3cnc(N4CCN(C)CC4)nc3n(Cc3ccc(F)cc3)c2=O)cc1
[1]
  Potency: > 11.4 µM (inactive)
[2]
  activity change, negative = inhibition: 99.5% [activator] (active)
[3]
  Potency: 10 µM (active)
[4]
  activity change, negative = inhibition: 113% [activator] (active)
[6]
  Potency: > 9.22 µM (inactive)
[7]
  Potency: > 46 µM (inactive)
[10]
  Potency: inactive
[11]
  activity change, negative = inhibition: 0.278% (inactive)
[11]; [20]
  max response: 11.6%
[11]; [21]
  max response: 10.9%
[12]
  Potency: inactive
[13]
  Potency: inactive
[14]
  Potency: inactive
[18]
  Potency: inactive
[15]
  Potency: inactive

## Cc1nc2cnc(N(C)C)nc2n(C2CC2)c1=O
[1]
  Potency: > 11.4 µM (inactive)
[2]
  activity change, negative = inhibition: -20% (inactive)
[3]
  Potency: 3.98 µM (active)
[4]
  activity change, negative = inhibition: 4.63% (inactive)
[5]
  activity, negative = inhibition: -4.62% (inactive)
[6]
  Potency: > 9.22 µM (inactive)
[7]
  Potency: > 46 µM (inactive)
[8]
  outcome: inactive
[9]
  Potency: inactive
[17]
  activation: 9.86% (inactive)
[11]
  activity change, negative = inhibition: 5.93% (inactive)
[11]; [20]
  max response: 14.1%
[11]; [21]
  max response: 18.5%
[12]
  Potency: inactive
[13]
  Potency: inactive
[14]
  Potency: inactive
[18]
  Potency: inactive
[15]
  Potency: inactive

Source: PubChem BioAssay (NCATS)
